Data on eight compounds can be found in PubChem BioAssay.

The source made the active and inactive calls.

The subject of assay [1] is Plasmodium falciparum Sir2 (PF13_0152, Sir2A). Nature of the assay: Plasmodium falciparum Sir2A binding compounds – biochemical, small-molecule microarray, 635 nm fluorescence, primary screen (AID 1098).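 Also: score merges spot fluorescence intensity with its signal-to-noise ratio.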 As to conditions: fluorescence 635 nm, higher = more signal.
Assay [2] is described as follows: probe aDKK1 binding to arrayed compounds – biochemical, biotinylated probe, 635/667 nm fluorescence, primary screen (AID 1099).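 Also: score merges 667nm spot fluorescence with signal to noise across triplicate slides.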 As to conditions: small-molecule microarray, higher = more signal.
A short description of assay [3]: probe aCHRDL2 binding to arrayed compounds – biochemical, biotinylated probe, 635/667 nm fluorescence, primary screen (AID 1100). To be noted: small-molecule microarray, higher = more signal.
Assay [4] in a line: change in splice reporter luminescence, either direction, cell-based, HEK293, spliceosome inhibition project, primary screen (AID 1101).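 Also: HEK293 cells carrying a splicing-competent luciferase reporter gene; test concentration not given here.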 To be noted: HEK293 splicing luciferase reporter, 24 h, higher = more signal, called active from +8 up or from −8 down. On the technique in general: Reporter assays use an easily measured gene product as a stand-in for the process of interest.

Assay [5] deals with Fibroblast growth factor 10 (Homo sapiens) (UniProt O15520). The assay can be described thus: compounds binding fibroblast growth factor 10 – biochemical, small-molecule microarray, 635 nm fluorescence, primary screen (AID 1102). To be noted: FGF10 binding, fluorescence 635 nm, higher = more signal.
Assay [6] concerns glycogen synthase kinase-3 (GSK3A per assay name; protocol says GSK3B). The assay can be described thus: compounds binding glycogen synthase kinase-3 – biochemical, small-molecule microarray, 635 nm fluorescence, GSK3A, primary screen (AID 1103). Also: the record names both GSK3A and GSK3B. To be noted: fluorescence 635 nm, higher = more signal.
The target of assay [7] is Epidermal growth factor receptor (Homo sapiens) (UniProt P00533). The assay can be described thus: compounds binding epidermal growth factor receptor – biochemical, small-molecule microarray, 635 nm fluorescence, primary screen (AID 1104).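 Also: score merges 667 nm emission intensity with spot signal to noise over triplicate slides.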 To be noted: EGFR binding, higher = more signal.
Assay [8] addresses Follistatin-related protein 3 (Homo sapiens) (UniProt O95633). The assay can be described thus: compounds binding follistatin-related protein 3 – biochemical, small-molecule microarray, 635 nm fluorescence, primary screen (AID 1105).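 Also: score merges emission near 667 nm and signal to noise per printed spot across three slides.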 To be noted: FSTL3 binding, higher = more signal.
In assay [9] the target is Dickkopf-related protein 1 (Homo sapiens) (UniProt O94907). Nature of the assay: small molecules binding DKK1 protein – biochemical, small-molecule microarray, 635 nm fluorescence scan, primary screen (AID 1106).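 Also: score merges emission near 667 nm with signal to noise over three replicate slides.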 To be noted: higher = more signal.
Assay [10] concerns Inhibin beta A chain (activin A). Nature of the assay: small molecules binding activin A – biochemical, small-molecule microarray, 635 nm fluorescence scan, primary screen (AID 1107).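 Also: mouse activin A protein probed at 4.33 µg/mL on printed slides; score merges bound-protein fluorescence near 667 nm with spot signal-to-noise.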 To be noted: INHBA, higher = more signal.
Assay [11] deals with Human papillomavirus type 1a protein E7 (residues 44-93). Nature of the assay: small molecules binding HPV E7 44-93 – biochemical, small-molecule microarray, residues 44-93, 635 nm fluorescence, primary screen (AID 1108).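 Also: E7 fragment applied at 1 µg/mL in TBST for 1 h at 4 C; score combines spot fluorescence with its signal to noise ratio.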 To be noted: fluorescence 635 nm, higher = more signal.
Assay [12] is described as follows: hepatitis C replication reporter changes, two-sided – Huh7 cells, luciferase reporter, HCV replication inhibitor project, primary screen (AID 1109).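 Also: huh7 hepatoma cells harbouring a luciferase neomycin HCV replicon reporter; luciferase luminescence as measure of HCV replicon replication; test concentration not given here.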 To be noted: Huh7 HCV replicon luciferase reporter, 48 h; higher = more signal.
In assay [13] the target is Left-right determination factor 2 (Homo sapiens) (UniProt O00292). Nature of the assay: small molecules binding LEFTY2 protein – biochemical, small-molecule microarray, 635 nm fluorescence scan, primary screen (AID 1110). To be noted: higher = more signal.
Assay [14] has as its target Calmodulin-1 (Homo sapiens) (UniProt P0DP23). The assay can be described thus: small molecules binding calmodulin-1 with EGTA – biochemical, small-molecule microarray, Cy5-labelled CALM1, profiling panel (AID 1111).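 Also: labelled calmodulin applied in Tris saline Tween buffer holding calcium plus EGTA and DTT.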 To be noted: Cy5-CALM1 binding fluorescence, higher = more signal.
The target is the same in assay [15]. The assay can be described thus: small molecules binding Ca-loaded calmodulin-1 – biochemical, small-molecule microarray, Cy5-labelled CALM1, plus calcium, artefact control for SMM control-protein annotation, profiling panel (AID 1112).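 Also: score merges spot fluorescence with signal to noise from triplicate slides.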 As to conditions: Cy5-CALM1 binding fluorescence, higher = more signal.
Assay [16] can be described thus: probe aWnt5a binding to arrayed compounds – biochemical, biotinylated probe, 635/667 nm fluorescence, primary screen (AID 1113).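 Also: score merges 667 nm fluorescence intensity with signal-to-noise per printed feature.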 As to conditions: small-molecule microarray, higher = more signal.
The nature of assay [17]: probe aShh binding to arrayed compounds – biochemical, biotinylated probe, 635/667 nm fluorescence, primary screen (AID 1114).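 Also: probe is biotin-labelled aShh protein from a stem cell growth factor screen; measures binding of labelled protein to compounds printed on the slide; score merges feature fluorescence at 667 nm with signal-to-noise.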 As to conditions: small-molecule microarray, higher = more signal.
Assay [18] in a line: probe aNog binding to arrayed compounds – biochemical, biotinylated probe, 635/667 nm fluorescence, primary screen (AID 1115).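 Also: probe is biotinylated aNog protein used at 0.15 µg/mL for 1 h at 4 C; z-score combines 667 nm fluorescence of each spot with its signal to noise.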 As to conditions: small-molecule microarray, higher = more signal.
Assay [19] concerns the target Torsin-1A-interacting protein 1 (Homo sapiens) (UniProt Q5JTV8). Nature of the assay: compound microarray binding of lysate hLAP1 – cell lysate, small-molecule microarray, COS7 lysate, 635/667 nm fluorescence, primary screen (AID 1116). As to conditions: 635 nm fluorescence, higher = more signal.
Assay [20] deals with Alpha-bungarotoxin (Bungarus multicinctus) (UniProt P60615). Nature of the assay: compounds binding labelled alpha-BTX control protein – biochemical, small-molecule microarray, Alexa647 label, 635/667 nm fluorescence, artefact control for SMM control protein annotation, profiling panel (AID 1117). As to conditions: alpha-BTX-A647 binding fluorescence, higher = more signal.
Chain of Alpha-bungarotoxin (Bungarus multicinctus) (P60615 whole entry, looked up): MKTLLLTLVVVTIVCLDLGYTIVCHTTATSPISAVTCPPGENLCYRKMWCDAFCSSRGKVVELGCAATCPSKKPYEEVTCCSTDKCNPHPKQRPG

Chain of Torsin-1A-interacting protein 1 (Homo sapiens) (Q5JTV8 whole entry, looked up): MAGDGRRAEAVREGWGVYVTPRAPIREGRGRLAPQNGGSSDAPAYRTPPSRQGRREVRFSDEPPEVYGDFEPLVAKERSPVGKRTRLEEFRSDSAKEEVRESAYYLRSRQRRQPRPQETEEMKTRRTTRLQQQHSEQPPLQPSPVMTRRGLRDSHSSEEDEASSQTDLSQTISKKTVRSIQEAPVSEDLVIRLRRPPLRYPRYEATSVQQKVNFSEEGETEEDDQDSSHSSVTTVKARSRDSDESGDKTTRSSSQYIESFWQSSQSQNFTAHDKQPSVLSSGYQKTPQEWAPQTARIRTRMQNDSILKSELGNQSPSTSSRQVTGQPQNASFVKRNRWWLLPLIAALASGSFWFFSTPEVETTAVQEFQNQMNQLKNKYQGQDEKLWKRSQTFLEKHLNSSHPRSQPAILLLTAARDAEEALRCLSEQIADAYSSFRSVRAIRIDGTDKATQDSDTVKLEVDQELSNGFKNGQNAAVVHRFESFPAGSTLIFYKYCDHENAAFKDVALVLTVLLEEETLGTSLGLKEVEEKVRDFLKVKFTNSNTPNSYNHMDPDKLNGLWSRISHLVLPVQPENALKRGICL
Chain of Epidermal growth factor receptor (Homo sapiens) (P00533 whole entry, looked up): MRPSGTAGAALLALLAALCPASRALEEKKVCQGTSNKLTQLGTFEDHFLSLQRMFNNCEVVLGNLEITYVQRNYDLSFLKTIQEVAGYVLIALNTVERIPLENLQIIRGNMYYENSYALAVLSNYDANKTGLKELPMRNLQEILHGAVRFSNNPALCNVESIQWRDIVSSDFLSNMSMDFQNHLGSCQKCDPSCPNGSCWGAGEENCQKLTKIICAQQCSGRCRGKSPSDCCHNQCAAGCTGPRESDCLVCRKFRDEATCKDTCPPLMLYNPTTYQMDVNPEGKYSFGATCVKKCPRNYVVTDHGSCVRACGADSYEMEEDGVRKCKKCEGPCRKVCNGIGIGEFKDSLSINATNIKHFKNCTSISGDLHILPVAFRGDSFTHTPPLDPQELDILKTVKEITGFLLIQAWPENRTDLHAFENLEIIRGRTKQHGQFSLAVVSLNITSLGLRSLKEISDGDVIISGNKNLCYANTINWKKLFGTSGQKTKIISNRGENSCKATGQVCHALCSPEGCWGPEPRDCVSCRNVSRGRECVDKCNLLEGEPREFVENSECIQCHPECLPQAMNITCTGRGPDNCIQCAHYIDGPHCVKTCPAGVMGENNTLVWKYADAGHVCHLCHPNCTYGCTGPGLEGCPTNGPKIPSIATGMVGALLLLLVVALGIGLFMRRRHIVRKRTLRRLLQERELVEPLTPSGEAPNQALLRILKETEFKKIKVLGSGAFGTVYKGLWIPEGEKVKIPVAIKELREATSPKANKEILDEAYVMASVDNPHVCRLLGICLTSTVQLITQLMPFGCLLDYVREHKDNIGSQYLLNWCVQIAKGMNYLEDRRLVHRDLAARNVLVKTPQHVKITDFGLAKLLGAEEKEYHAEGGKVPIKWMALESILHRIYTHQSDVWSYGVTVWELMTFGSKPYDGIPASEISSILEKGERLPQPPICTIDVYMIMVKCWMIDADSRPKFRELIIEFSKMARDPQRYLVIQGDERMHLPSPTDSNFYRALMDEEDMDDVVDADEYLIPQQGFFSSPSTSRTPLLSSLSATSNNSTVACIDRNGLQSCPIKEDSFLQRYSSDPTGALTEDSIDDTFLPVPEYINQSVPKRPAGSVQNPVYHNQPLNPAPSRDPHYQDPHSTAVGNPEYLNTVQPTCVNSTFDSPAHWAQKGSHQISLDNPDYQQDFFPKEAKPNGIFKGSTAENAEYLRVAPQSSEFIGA
Chain of Left-right determination factor 2 (Homo sapiens) (O00292 whole entry, looked up): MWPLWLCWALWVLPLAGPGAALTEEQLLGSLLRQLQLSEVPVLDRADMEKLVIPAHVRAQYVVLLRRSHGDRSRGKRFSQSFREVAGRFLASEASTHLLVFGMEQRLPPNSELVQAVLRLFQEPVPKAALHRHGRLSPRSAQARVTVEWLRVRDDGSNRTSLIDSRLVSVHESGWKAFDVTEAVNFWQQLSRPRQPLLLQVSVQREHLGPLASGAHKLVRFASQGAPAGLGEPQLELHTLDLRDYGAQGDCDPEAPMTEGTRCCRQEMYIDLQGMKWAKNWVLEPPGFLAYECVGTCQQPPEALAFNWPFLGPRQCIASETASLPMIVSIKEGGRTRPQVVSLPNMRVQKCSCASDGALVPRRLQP
Chain of Fibroblast growth factor 10 (Homo sapiens) (O15520 whole entry, looked up): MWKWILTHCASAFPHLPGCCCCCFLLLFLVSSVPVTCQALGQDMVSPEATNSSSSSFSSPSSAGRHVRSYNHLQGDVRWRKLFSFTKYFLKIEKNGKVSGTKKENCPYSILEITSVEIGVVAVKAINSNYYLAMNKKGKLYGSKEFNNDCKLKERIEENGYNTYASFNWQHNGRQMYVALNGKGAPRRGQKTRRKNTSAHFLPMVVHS
Chain of Follistatin-related protein 3 (Homo sapiens) (O95633 whole entry, looked up): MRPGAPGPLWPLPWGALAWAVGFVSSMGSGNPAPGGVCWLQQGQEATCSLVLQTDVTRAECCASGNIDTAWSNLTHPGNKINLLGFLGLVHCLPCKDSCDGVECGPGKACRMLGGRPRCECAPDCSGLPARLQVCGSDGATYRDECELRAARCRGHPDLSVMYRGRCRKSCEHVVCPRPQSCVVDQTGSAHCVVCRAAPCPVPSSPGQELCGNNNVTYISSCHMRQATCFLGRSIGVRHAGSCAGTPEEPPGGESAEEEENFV
Chain of Dickkopf-related protein 1 (Homo sapiens) (O94907 whole entry, looked up): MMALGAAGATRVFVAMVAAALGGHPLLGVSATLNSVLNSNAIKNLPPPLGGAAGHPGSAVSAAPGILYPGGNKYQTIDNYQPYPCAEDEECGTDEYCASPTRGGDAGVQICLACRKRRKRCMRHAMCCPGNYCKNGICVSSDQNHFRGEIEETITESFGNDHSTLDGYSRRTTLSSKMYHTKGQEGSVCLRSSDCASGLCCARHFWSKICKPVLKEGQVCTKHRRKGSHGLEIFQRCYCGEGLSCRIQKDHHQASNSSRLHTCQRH

In the case of `C#CCN(CC1=CCCCC1)[C@H](c1ccccc1Br)[C@@H](O)Cc1ccccc1`, the composite z-score in assay [1] is 1.53; in [2], -0.0907; in [3] it was 0.979; in [5], -1.25; in assay [6], -0.28; in assay [7], -1.56. The composite z-score was -1.28 in assay [8]; -1.07 in [9]; 0.685 in assay [10]; -0.0413 in assay [11]; -1.07 in assay [13]; -0.929 in assay [14]. Also, the composite z-score in assay [15] is -0.568; in assay [16], -0.118; in assay [17], 0.108; in [18] it was -0.368; in assay [19], 0.632; in [20] it was 0.92. Moreover, the z-score in assay [4] was -1.37 (inactive); in assay [12], -2.33.

Regarding `CN(C)CCCC[C@@H]1NC(=O)[C@H]2C[C@@H](C(=O)NCCCCCNC(=O)CS)[C@@H](c3cccc(OCCO)c3)N2C1=O`, the composite z-score in assay [1] was 1.12; in assay [2], -0.144; in [3] it was 0.61; in assay [5], 0.305; in [6] it was 0.894; in assay [7], 0.227. In addition, the composite z-score in [8] was 0.65; in assay [9], 0.459; in [10], -0.0899; in assay [11], 0.586; in assay [13], -0.0183; in assay [14], 0.137. The composite z-score in [15] is -0.734; in assay [16], -0.195; in [17] it was 0.0796; in assay [18] it was -0.363; in assay [19] it was 0.898; in assay [20], -0.223. Also, the z-score in assay [4] was 0.515 (inactive); in assay [12] it was -0.556.

Regarding `C=CC[C@@]1(C(N)=O)N=C(c2ccc(OCCCO)cc2)O[C@@H]1c1ccccc1CN=[N+]=[N-]`, the composite z-score in assay [1] was 1.02; in [2], 0.917; in assay [3], 1.19; in assay [5] it was 0.903; in assay [6] it was 0.336; in [7] it was -0.44. Also, the composite z-score in assay [8] was 0.267; in [9] it was -0.196; in assay [10], 1.14; in assay [11] it was 1.39; in assay [13], -0.294; in assay [14] it was 1.64. Besides, the composite z-score came out at 0.767 in assay [15]; 0.0597 in assay [16]; 0.166 in assay [17]; 0.661 in assay [18]; 1.91 in assay [19]; 0.834 in assay [20]. The z-score in assay [4] is -1.63 (inactive); in assay [12], -1.56.

As for `C[N+](C)(C)CCCCNC(=O)[C@H]1C[C@H]2C(=O)N[C@@H](Cc3ccccc3)C(=O)N2[C@H]1c1ccc(O)cc1`, the composite z-score in [1] is 0.137; in assay [2], -0.0123; in assay [3], -0.0505; in assay [5], 0.612; in assay [6] it was 0.0215; in assay [7], 0.231. Further, the composite z-score in assay [8] is 0.953; in assay [9], 1.22; in assay [10] it was 0.859; in assay [11], -0.0021; in assay [13], 0.686; in assay [14], -0.494. In addition, the composite z-score in [15] was 0.565; in assay [16], -0.0944; in assay [17] it was 0.442; in [18], 0.0209; in assay [19], 0.427; in assay [20], 1.56. In addition, the z-score in assay [4] was 0.0946 (inactive); in assay [12] it was -0.72.

On to `COc1ccc(CCN2C(=O)[C@@]3(c4ccc([N+](=O)[O-])cc4)CC(=O)N(C4CCCCC4)[C@@H]3c3ccc(CO)cc32)cc1`, for which the composite z-score was 0.582 in assay [1]; 0.274 in [2]; 0.181 in assay [3]; 0.586 in [5]; 0.711 in [6]; -0.267 in [7]. Also, the composite z-score in assay [8] is 1.2; in assay [9], 1.48; in assay [10] it was 0.889; in [11], 0.106; in assay [13] it was 0.636; in assay [14], -0.574. Besides, the composite z-score in assay [15] is -0.747; in [16] it was 0.0495; in [17], -0.229; in assay [18] it was -0.33; in [19], 0.341; in assay [20] it was -0.167. Also, the z-score in assay [4] was -0.0884 (inactive); in assay [12] it was 0.431.

In the case of `Cc1ccc(S[C@]2(C(=O)NC(C)C)CC(=O)N(Cc3ccccc3Cl)[C@@H]2c2ccc(CO)cc2I)cc1`, the composite z-score in assay [1] was 1; in assay [2] it was 0.0056; in [3], 1.07; in assay [5] it was -1.05; in assay [6], -0.26; in assay [7] it was -1.51. Also, the composite z-score in [8] is -0.674; in assay [9], -1.39; in assay [10], 0.762; in assay [11], 0.472; in [13], -2.08; in [14], 0.0453. For the same compound, the composite z-score in assay [15] is -0.174; in [16], -0.252; in [17] it was -0.283; in assay [18], -0.158; in assay [19], -0.252; in assay [20] it was 1.33. The figures for the z-score in assay [4] and in assay [12] were 0.0132 (inactive) and -2.47, respectively.

Regarding `CCCCCN1CC=CC23O[C@@H]4/C=C\CCCOC(=O)C4[C@H]2C(=O)N(C(CO)C(C)C)[C@@H]3C1=O` (stereo not given in full), the composite z-score in assay [1] is 1.24; in assay [2] it was -0.248; in [3], -0.0212; in assay [5] it was 0.0758; in assay [6] it was -0.949; in [7], -0.637. Further, the composite z-score in assay [8] is -0.188; in [9] it was -0.148; in [10] it was 1.05; in [11] it was -0.453; in assay [13], -0.358; in [14], -0.33. In addition, the composite z-score in assay [15] is -0.272; in assay [16], -0.0107; in assay [17], -0.416; in assay [18] it was -0.158; in assay [19], 0.174; in [20], -0.0063. Also, the z-score in assay [4] was -0.455 (inactive); in [12], 0.568.

On to `COc1ccc(C(O)C2C=CC3C(=O)N(c4ccccc4)C(=O)C3N2Nc2ccc(C(C)C)cc2)cc1OCc1ccccc1` (stereo not given), for which the composite z-score in [1] is 1.5; in assay [2], 1.17; in assay [3] it was 1.27; in assay [5], 0.889; in assay [6], 1.27; in assay [7] it was 0.207. The composite z-score is 1.29 in assay [8]; -0.213 in assay [9]; 0.521 in assay [10]; 0.473 in assay [11]; 0.346 in [13]; 2.13 in [14]. Besides, the composite z-score in assay [15] is 0.682; in [16], 0.145; in [17], -0.0375; in assay [18] it was 0.299; in [19], 0.598; in assay [20] it was 2.07. The results for the z-score in assay [4] and in assay [12] were -0.00529 (inactive) and -0.264, respectively.
